CHT allo act = allosteric activators of human choline transporter CHT; Q9GZV3; CHT-expressing cells, membrane potential dye, choline EC20; hits give high values; LV-AA mutant CHT in HEK293 cells; B-score at 10 µM; 310,000 tested, 0.49% active; AID 488977;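 active means initial fluorescence not abnormally high and integrated response B-score, plate-corrected, over 3 SD above library mean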
Target sequence (Q9GZV3 whole entry, looked up): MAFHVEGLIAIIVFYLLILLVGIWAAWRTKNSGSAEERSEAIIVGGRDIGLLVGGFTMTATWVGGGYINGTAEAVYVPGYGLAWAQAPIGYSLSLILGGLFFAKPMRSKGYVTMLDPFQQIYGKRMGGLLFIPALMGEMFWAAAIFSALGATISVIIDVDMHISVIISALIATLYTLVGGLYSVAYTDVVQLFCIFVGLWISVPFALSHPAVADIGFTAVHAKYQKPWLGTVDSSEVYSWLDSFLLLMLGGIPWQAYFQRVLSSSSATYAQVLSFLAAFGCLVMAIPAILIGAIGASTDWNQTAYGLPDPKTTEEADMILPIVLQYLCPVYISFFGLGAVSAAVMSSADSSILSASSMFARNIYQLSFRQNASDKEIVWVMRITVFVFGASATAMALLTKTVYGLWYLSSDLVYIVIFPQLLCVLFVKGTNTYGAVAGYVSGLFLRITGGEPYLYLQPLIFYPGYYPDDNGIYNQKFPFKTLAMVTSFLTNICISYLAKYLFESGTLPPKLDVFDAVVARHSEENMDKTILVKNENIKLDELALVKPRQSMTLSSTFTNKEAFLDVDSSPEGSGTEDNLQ
CHT block = inhibits the human high affinity choline transporter. B-score at 10 µM. Q9GZV3. CHT-expressing cells, membrane potential dye, choline response; hits give low values. 310,000 tested, 0.86% active;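 active means B-score over 3 SD under the library average, and starting fluorescence ratio not unusually high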;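 further: choline stimulus applied at its EC90 after an EC20 pre-addition; B-score computed on integrated fluorescence ratio after choline addition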
PREPL inhibitor = inhibitors of human prolyl oligopeptidase-like enzyme PREPL | Q4J6C6 | recombinant PREPL, fluorescence polarization activity-based probe | inhibition, % at 5.96 µM | 320,000 tested, 0.68% active; in the data active means inhibition above about 43%;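 further: 0% = enzyme with DMSO and 100% = wells lacking enzyme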
ALR H2O2 inh = inhibitors of human sulfhydryl oxidase ALR; 290,000 tested, 3.8% active; inhibition, % (concentration not given with the values); AID 485317; purified ALR, DTT oxidation, H2O2 HRP-luminol luminescence;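 active means mean replicate inhibition above about 79%, with every replicate also reaching it, limit read from the data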
AI-2 QS mod = Vibrio harveyi AI-2 quorum sensing modulation; Vibrio harveyi JMH597 AI-2 luminescence/OD600 ratio, 9 h; hits give low values; strain lacks LuxN and CqsS sensors; 0 = neutral-control median; activity change, % at 7.5 µM; 300,000 tested, 0.4% active; AID 2094; in the data active means activity change below about -75%, passing the limit was not always enough;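 further: luminescence divided by OD600 gain over 9 h not by final OD600 alone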
The depositor's hits bear a star; i = inactive; ? = inconclusive; nt = not tested or not shown. In the library only some 5% were active in any assay of this set; here they are far more common.

SMILES	CHT allo act	CHT block	PREPL inhibitor	ALR H2O2 inh	AI-2 QS mod
Cc1ccc(C)c(NC(NC(=O)c2cccnc2)C(Cl)(Cl)Cl)c1 (stereo not given)	i	i	4	-9	30
CC(=O)Nc1ccc(N2CCCCC2)cc1	i	i	11	99*	23
COc1cccc(-c2nnc3sc(-c4ccco4)nn23)c1	i	i	-1	-9	2
O=C1c2ccccc2C(=O)N1Cc1ccccn1	i	i	6	2	5
CCOC(=O)c1c(C)[nH]c(C)c1C(=O)COc1ncnc2cc([N+](=O)[O-])ccc12	i	i	27	-6	4
O=C(C1CC1)N1CCN=C1SCc1cccc(F)c1	i	i	8	99*	nt
COc1ccc(-n2c(SCC(=O)N3CCc4ccccc43)nnc2-c2c[nH]c3ccccc23)cc1	i	i	4	nt	12
O=C1N/C(=N\S(=O)(=O)Cc2ccccc2)S/C1=C/c1cc([N+](=O)[O-])ccc1O	i	i	2	97*	18
CC(CCc1ccccc1)NC(=O)CN1CCN(c2ccc(O)cc2)CC1 (stereo not given)	i	i	18	100*	28
Fc1ccc(N2CCN(C(=S)NCC3CCCO3)CC2)cc1 (stereo not given)	i	i	-13	99*	34
O=c1[nH]c(CSc2nc3ccccc3s2)nc2ccccc12	i	i	-30	-129	20
NC1=NC(=O)C(CC(=O)Nc2ccc3c(c2)OCO3)S1 (stereo not given)	i	i	-2	-25	17
CC1(C)CC(=O)c2cc(C(=O)NNc3ccccc3)c(=O)n(-c3ccccc3)c2C1	i	i	11	98*	29
COc1cc(/C=N/NC(=O)c2cc(-c3ccccc3Cl)nc3ccccc23)cc(OC)c1O	i	i	10	11	15
CCc1ccc(NC(=O)COC(=O)c2ccc(Cl)c(S(=O)(=O)N3CCCCCC3)c2)cc1	i	i	-19	-16	33
CC(OC(=O)Cn1cnc2c1c(=O)n(C)c(=O)n2C)C(=O)c1ccccc1 (stereo not given)	i	i	-8	-9	17
c1cc(CNc2ccc3c(c2)OCO3)ccn1	i	i	24	87*	12
COc1cccc(NC(=O)COC(=O)C2=NN(c3ccccc3)C(=O)CC2)c1	nt	nt	20	-5	nt
O=[N+]([O-])c1cccc(C(=Nc2ccccc2Cl)NO)c1	i	i	-8	27	-91*
O=C(NNS(=O)(=O)c1ccccc1)Nc1ccc(F)cc1	i	i	-1	-1	40
COc1cc(/C=N/NC(=O)c2cc(-c3c(C)nn(-c4ccccc4)c3C)n[nH]2)ccc1O	i	i	11	84*	?
CC(C)CNC(=O)c1nc(-c2ccccc2)n(-c2ccccc2)n1	i	i	-2	3	36
NC(=S)NNc1cc(Cl)cc(Cl)c1	i	i	-10	97*	30
Cc1ccc(NCCC(=O)c2cccs2)cc1C	i	i	6	99*	6
COc1cc(/C=N/NS(=O)(=O)c2ccc3ccccc3c2)ccc1OCCN1CCOCC1	i	i	13	99*	20
SMILES	CHT allo act	CHT block	PREPL inhibitor	ALR H2O2 inh	AI-2 QS mod
COc1ccc(-c2csc(N=C(N)N)n2)cc1	i	i	2	98*	-3
N#Cc1ccc(CSc2ccc(S(=O)(=O)N3CCCC3)cn2)cc1	nt	nt	19	93*	nt
Cc1n[nH]c(=S)n1/N=C/c1ccccc1	i	i	1	97*	-4
O=C(O)C1CCN(C(=O)COc2ccc3c(c2)oc(=O)c2ccccc23)CC1	i	i	0	-24	21
CN1CCN(c2nc(-c3ccc(Cl)c(Cl)c3)nc3ccccc23)CC1	i	i	-41	-11	14
CN(C)CCCSc1nc2ccccc2s1	i	i	-4	99*	15
CCCCOc1ccc(C(=O)NNC(=S)NC(=O)CC)cc1	i	i	9	-4	?
COc1ccc(C2(C)CC(=O)NC2=O)cc1 (stereo not given)	i	i	3	-28	4
COc1ccc(OC)c(S(=O)(=O)N2CCC(C(=O)NCc3cccnc3)CC2)c1	i	i	9	1	24
O=C(Cc1ccc(Br)cc1)N1CCN(c2ccccc2)CC1	i	i	-16	98*	17
NC(=O)C(=O)N/N=C/c1c(F)c(F)c(F)c(F)c1F	i	i	-3	0	36
COc1ccc(C(=O)Nc2ccc(S(=O)(=O)Nc3nccc(C)n3)cc2)cc1[N+](=O)[O-]	i	i	7	-17	13
Cc1ccc(CCN2C(Nc3ccccc3)=NC[C@@H]2C)cc1	i	i	-11	-2	nt
Nc1nc2ccc(O)cc2s1	i	i	3	99*	12
Cc1cccc(NC(=S)NNC(=O)c2csc(C)c2)c1	i	i	1	85*	10
Cc1noc(NS(=O)(=O)c2ccc(NC(=O)c3cnc4n(c3=O)CCS4)cc2)c1C	i	i	8	99*	10
CC1CCc2c(nc3ncnn3c2NCCN(C)C)C1 (stereo not given)	i	i	7	0	19
Cc1ccc(N/N=C(\C#N)C(N)=S)c(C)c1	i	i	6	nt	25
Cc1cc(C)nc(NCC(O)CNc2ccccc2C)n1 (stereo not given)	i	i	-4	98*	20
COc1ccc(Cc2nc3ccc(C(=O)NCCc4ccccn4)cc3o2)cc1OC	i	i	2	10	35
C/C(=N/NC(=O)CNC(=O)c1cccc(F)c1)c1ccc2c(c1)CCCC2	i	i	8	-8	12
COCCNc1c2c(nc3c(-c4ccccc4)c(C)nn13)CCC2	i	i	11	nt	29
Cc1cccc(C(=O)NC(=S)NNC(=O)c2ccc(Cl)cc2)c1	i	i	-1	96*	56
CC(=O)N1CCN(c2ccc(N)cc2)CC1	nt	nt	14	99*	nt
CCCCc1ccc(NC(=S)N2CCCC(C)C2)cc1 (stereo not given)	i	i	8	-3	9
CC(C)C(c1nnnn1C1CCCC1)N1c2ccccc2CC1C (stereo not given)	i	i	14	99*	3
CCCCN(CC)CCCNC(=O)c1cn(CC)c2ccc(S(=O)(=O)N3CCc4ccccc4C3)cc2c1=O	i	-13*	12	-6	-5
COc1cc(/C=N/NC(=O)c2cncc(Br)c2)cc([N+](=O)[O-])c1O	i	i	12	7	-202*

Bioassay records from PubChem.
